Results published in PubChem BioAssay (NCI).
About 83,000 compounds went through this panel and 20% of them were active in at least one assay; those are over-represented in the sample as a whole.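 Single-concentration screen, 48 h exposure, 96-well plates. Endpoint: percent growth. Below 10 = active.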 Values without a mark were called inactive. The source made the active and inactive calls.

Tests used:
Assay in all cases: NCI-60 one-dose screen, 48 h (100 = growth as untreated, 0 = no growth, -100 = all killed)
Conditions in all cases: 10 µM unless noted
DU-145 prostate = tested on: DU-145 prostate
K-562 leukemia = tested on: K-562 leukemia
MALME-3M melanoma = tested on: MALME-3M melanoma
MDA-MB-231 breast = tested on: MDA-MB-231 breast
SF-268 CNS = tested on: SF-268 CNS
SF-295 CNS = tested on: SF-295 CNS
SF-539 CNS = tested on: SF-539 CNS
M14 melanoma = tested on: M14 melanoma
HCT-15 colon = tested on: HCT-15 colon
HT29 colon = tested on: HT29 colon
SNB-75 CNS = tested on: SNB-75 CNS
SNB-19 CNS = tested on: SNB-19 CNS
U251 CNS = tested on: U251 CNS
PC-3 prostate = tested on: PC-3 prostate
SK-MEL-5 melanoma = tested on: SK-MEL-5 melanoma
UACC-62 melanoma = tested on: UACC-62 melanoma
LOX IMVI melanoma = tested on: LOX IMVI melanoma
SK-MEL-28 melanoma = tested on: SK-MEL-28 melanoma

SMILES: Cc1nn(-c2nc3ccccc3[nH]2)c2c1C(c1ccc(O)cc1)CC(=O)N2 (configuration not stated)
- growth (DU-145 prostate): 99.5%
- growth (K-562 leukemia): 97.8%
- growth (MALME-3M melanoma): 100%
- growth (MDA-MB-231 breast): 71.9%
- growth (SF-268 CNS): 74%
- growth (SF-295 CNS): -16.2% (active)
- growth (SF-539 CNS): 95.4%
- growth (M14 melanoma): 72%
- growth (HCT-15 colon): 70.6%
- growth (HT29 colon): 83.9%
- growth (SNB-75 CNS): 27.8%
- growth (SNB-19 CNS): 84.1%
- growth (U251 CNS): 76.4%
- growth (PC-3 prostate): 77.7%
- growth (SK-MEL-5 melanoma): 85.3%
- growth (UACC-62 melanoma): 84.9%
- growth (LOX IMVI melanoma): 85.2%
- growth (SK-MEL-28 melanoma): 80.4%

SMILES: Nc1c(C(=O)c2ccccc2)sc2nc(-c3cccs3)ccc12
- growth (DU-145 prostate): 20.6%
- growth (K-562 leukemia): 14.1%
- growth (MALME-3M melanoma): 72.5%
- growth (MDA-MB-231 breast): 37.9%
- growth (SF-268 CNS): 45.7%
- growth (SF-295 CNS): 5.01% (active)
- growth (SF-539 CNS): 1.09% (active)
- growth (M14 melanoma): 30.2%
- growth (HCT-15 colon): 24.7%
- growth (HT29 colon): 5.02% (active)
- growth (SNB-75 CNS): 32.4%
- growth (SNB-19 CNS): 36.1%
- growth (U251 CNS): 17.6%
- growth (PC-3 prostate): 23%
- growth (SK-MEL-5 melanoma): 17.5%
- growth (UACC-62 melanoma): 11.8%
- growth (LOX IMVI melanoma): 44.8%
- growth (SK-MEL-28 melanoma): 72.6%

SMILES: Cc1ccc2oc(=O)cc(-c3cc(-c4cc5ccccc5oc4=O)nc(N)c3C#N)c2c1
- growth (DU-145 prostate): 61.6%
- growth (K-562 leukemia): 81%
- growth (MALME-3M melanoma): 51.3%
- growth (MDA-MB-231 breast): 55.5%
- growth (SF-268 CNS): 48.1%
- growth (SF-295 CNS): 63.4%
- growth (SF-539 CNS): 59.8%
- growth (M14 melanoma): 85.7%
- growth (HCT-15 colon): 91.1%
- growth (HT29 colon): 68.3%
- growth (SNB-75 CNS): 34%
- growth (SNB-19 CNS): 75.8%
- growth (U251 CNS): 54.3%
- growth (PC-3 prostate): 69%
- growth (SK-MEL-5 melanoma): 60.8%
- growth (UACC-62 melanoma): 81.5%
- growth (LOX IMVI melanoma): 78.2%
- growth (SK-MEL-28 melanoma): 76.7%

SMILES: COc1ccc(C2CC(=O)c3c(O)c(OC)c(OC)c(OC)c3O2)c(O)c1 (configuration not stated)
- growth (DU-145 prostate): 22.2%
- growth (K-562 leukemia): 13.9%
- growth (MALME-3M melanoma): 64.7%
- growth (MDA-MB-231 breast): 24.9%
- growth (SF-268 CNS): 44.4%
- growth (SF-295 CNS): 7.86% (active)
- growth (SF-539 CNS): -7.78% (active)
- growth (M14 melanoma): 12.6%
- growth (HCT-15 colon): 10.3%
- growth (HT29 colon): 65.3%
- growth (SNB-75 CNS): 38.1%
- growth (SNB-19 CNS): 35.6%
- growth (U251 CNS): 24.3%
- growth (PC-3 prostate): 29%
- growth (SK-MEL-5 melanoma): 20%
- growth (UACC-62 melanoma): 37%
- growth (LOX IMVI melanoma): 44.2%
- growth (SK-MEL-28 melanoma): 61.2%

SMILES: COc1ccc(-c2cc3c(oc2=O)-c2ccccc2OC3OC(C)=O)cc1 (configuration not stated)
- growth (DU-145 prostate): 107%
- growth (K-562 leukemia): 62.5%
- growth (MALME-3M melanoma): 107%
- growth (MDA-MB-231 breast): 85.7%
- growth (SF-268 CNS): 108%
- growth (SF-295 CNS): 97.9%
- growth (SF-539 CNS): 101%
- growth (M14 melanoma): 101%
- growth (HCT-15 colon): 86.2%
- growth (HT29 colon): 81.1%
- growth (SNB-75 CNS): 100%
- growth (SNB-19 CNS): 98%
- growth (U251 CNS): 89.4%
- growth (PC-3 prostate): 89.2%
- growth (SK-MEL-5 melanoma): 98.2%
- growth (UACC-62 melanoma): 81.8%
- growth (LOX IMVI melanoma): 98.2%
- growth (SK-MEL-28 melanoma): 118%

SMILES: CC(CCCC(=O)O)c1ccoc1 (configuration not stated)
- growth (DU-145 prostate): 103%
- growth (K-562 leukemia): 103%
- growth (MALME-3M melanoma): 96.8%
- growth (MDA-MB-231 breast): 109%
- growth (SF-268 CNS): 95.8%
- growth (SF-295 CNS): 95.4%
- growth (SF-539 CNS): 102%
- growth (M14 melanoma): 97.2%
- growth (HCT-15 colon): 102%
- growth (HT29 colon): 95.5%
- growth (SNB-75 CNS): 92.6%
- growth (SNB-19 CNS): 111%
- growth (U251 CNS): 109%
- growth (PC-3 prostate): 98.4%
- growth (SK-MEL-5 melanoma): 106%
- growth (UACC-62 melanoma): 107%
- growth (LOX IMVI melanoma): 97.8%
- growth (SK-MEL-28 melanoma): 109%

SMILES: CC1(C=O)NC(=O)NC1=O (configuration not stated)
- growth (DU-145 prostate): 111%
- growth (K-562 leukemia): 103%
- growth (MALME-3M melanoma): 118%
- growth (MDA-MB-231 breast): 103%
- growth (SF-268 CNS): 101%
- growth (SF-295 CNS): 103%
- growth (SF-539 CNS): 103%
- growth (M14 melanoma): 103%
- growth (HCT-15 colon): 101%
- growth (HT29 colon): 99.2%
- growth (SNB-75 CNS): 92.8%
- growth (SNB-19 CNS): 103%
- growth (U251 CNS): 82%
- growth (PC-3 prostate): 88%
- growth (SK-MEL-5 melanoma): 102%
- growth (UACC-62 melanoma): 99.2%
- growth (LOX IMVI melanoma): 100%
- growth (SK-MEL-28 melanoma): 112%

SMILES: Nc1c2c(c(O)c3c1=C(CO)C=N3)=NCCS2
- growth (DU-145 prostate): -93% (active)
- growth (K-562 leukemia): -33.1% (active)
- growth (MALME-3M melanoma): -96.6% (active)
- growth (MDA-MB-231 breast): 2.38% (active)
- growth (SF-268 CNS): -47.9% (active)
- growth (SF-295 CNS): -94.5% (active)
- growth (SF-539 CNS): -95.8% (active)
- growth (M14 melanoma): -89.7% (active)
- growth (HCT-15 colon): -87.1% (active)
- growth (HT29 colon): -20.9% (active)
- growth (SNB-75 CNS): -79.2% (active)
- growth (SNB-19 CNS): -93.7% (active)
- growth (U251 CNS): -91.5% (active)
- growth (PC-3 prostate): -51.8% (active)
- growth (SK-MEL-5 melanoma): -99.1% (active)
- growth (UACC-62 melanoma): -79.9% (active)
- growth (LOX IMVI melanoma): -89.5% (active)
- growth (SK-MEL-28 melanoma): -79% (active)

SMILES: CC[n+]1c(/C=C/C=C2\N(C)c3ccccc3C2(C)C)sc2ccccc21
- growth (DU-145 prostate): 20.3%
- growth (K-562 leukemia): 2.44% (active)
- growth (MALME-3M melanoma): 13.6%
- growth (MDA-MB-231 breast): 8.67% (active)
- growth (SF-268 CNS): 25.6%
- growth (SF-295 CNS): -6.72% (active)
- growth (SF-539 CNS): 19.9%
- growth (M14 melanoma): 12.6%
- growth (HCT-15 colon): 6.66% (active)
- growth (HT29 colon): 6.94% (active)
- growth (SNB-75 CNS): 28.8%
- growth (SNB-19 CNS): 31.9%
- growth (U251 CNS): 10.8%
- growth (PC-3 prostate): 17.4%
- growth (SK-MEL-5 melanoma): -89.7% (active)
- growth (UACC-62 melanoma): 12.4%
- growth (LOX IMVI melanoma): 2.76% (active)
- growth (SK-MEL-28 melanoma): 37.1%
